# RE007 growth inh = less growth of the S. pombe RE007 Vpr strain; Potency, µM (highest dose often 92.2 µM), inactives show at the highest dose activity change, negative = less growth, most hits filed as inhibitors; S. pombe RE007 Vpr strain, BacTiter-Glo ATP luminescence, 24 h; AID 651644; 360,000 tested, 0.21% active; active = well fitted falling curve with a large enough effect; inconclusive = small, poorly fitted or top-dose-only effect; inactive = no such curve, though single readings can be large or run the other way; note: nearly all actives have a fitted effect of over 50% in size
#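 Fission yeast strain RE007, carrying one chromosomally integrated HIV-1 vpr copy, was seeded at OD 0.01 in PMG+AL medium with 23 nL pinned compound. After 24 h at 30 °C and 99% humidity, viability was read by BacTiter-Glo luminescence.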
# LASV entry inh = Lassa virus entry inhibition | Lassa virus pseudotype entry inhibition, cell reporter | Potency, µM (highest dose often 37.9 µM), without a hit: top-dose activity change, negative = inhibition, most hits filed as inhibitors | 300,000 tested, 1.2% active; calls by dose curve; tested in HEK293 cells; note: nearly all actives have a fitted effect of over 50% in size
# Sm TGR inh = S. mansoni TGR enzyme inhibition; 360,000 tested, 3% active; AID 485364; purified TGR, DTNB reduction, TNB absorbance 405 nm; Potency, µM (doses to about 114 µM), for inactives: top-dose activity change, negative = inhibition, hits mostly inhibitors; note: nearly all actives have a fitted effect of over 60% in size
#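 Kinetic colorimetric format: TGR-catalysed, NADPH-driven DTNB reduction monitored via TNB absorbance. Enzyme dispensed at 20 nM; compound exposure 15 min at room temperature before reaction start.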
# HCV inh = blocks hepatitis C virus; Huh7.5.1 HCVcc-Cre infection, luciferase reporter, 44 h; Potency, µM (top dose mostly 41.8 µM), without a hit: at the top dose activity change, negative = inhibition, usual class: inhibitors; 340,000 tested, 3.4% active; AID 651820
#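 Seed cells (1,000/well) for 4 h; treat with compound and infect with HCVcc-Cre, moi about 0.5. Incubate 44 h, then detect luciferase activity.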
# Marburg entry inh = inhibitors of Marburg virus binding or cell entry | Marburg virus pseudotyped entry inhibition, cell reporter | Potency, µM (titrated, usually from 37.8 µM), for inactives: at the highest dose activity change, negative = inhibition, actives largely listed as inhibitors | 300,000 tested, 1.8% active | AID 540276; calls by dose curve; tested in HEK293 cells
# FMDV antiviral = blocks foot and mouth disease virus; FMDV antiviral cell-based qHTS; Potency, µM (titrated, usually from 57.9 µM), inactives show top-dose activity change, negative = inhibition, usual class: inhibitors; 410,000 tested, 1.2% active; AID 1159524; calls by dose curve; tested in HEK293T cells; note: read-out not given here; nearly all actives have a fitted effect of over 45% in size
# Numbers without * were called inactive; u = inconclusive; x = no result given; [ ] = another dose, or the depositor's remark. Most compounds without a hit are left out; they make up all but 7.2% or so of the library. Unless noted, calls come from the whole dose curve; as a rule, active = well fitted curve in the direction sought with a large enough effect; inconclusive = small, poorly fitted or top-dose-only effect, or another doubt; inactive = no such curve, though single readings can be large; an effect the other way counts as inactive or inconclusive. % is set by controls: 0 for no effect and ±100 for the full control effect; potency is the fitted concentration of half-maximal effect.
SMILES,RE007 growth inh,LASV entry inh,Sm TGR inh,HCV inh,Marburg entry inh,FMDV antiviral
COc1ccccc1Nc1ccc([N+](=O)[O-])cc1N,9%,-2%,1%,-10%,19%,-17%
COc1ccc(-c2nc(CS(=O)CC(=O)NCCc3ccc(OC)c(OC)c3)c(C)o2)cc1 (configuration not stated),-3%,3%[46.1 µM],u,2%,0%[46.1 µM],-10%
CCOc1ccc(OCc2cccc(C(=O)N/N=C/c3cccnc3)c2)cc1,6%,1.6µM*,-8%,2%,0.32µM*,-40%
CC(C)=C1C2CCC1C1C(=O)N(c3ccc4c(c3)OCO4)C(=O)C21 (configuration not stated),x,1%,-8%,30%,-4%,-12%
Brc1ccc(/C=N/Nc2ccc3ccccc3n2)cc1,u,u,-15%,12%,-20%,0%
Cc1nn(Cc2ccccc2)c(C)c1NC(=O)c1cc(C(C)C)on1,x,-1%[46.1 µM],9%,x,-2%[46.1 µM],-28%
COc1cc(O)ccc1CN1CCc2nnc(C(C)NC(=O)c3cc(F)ccc3F)n2CC1 (configuration not stated),x,x,x,x,x,-19%
CCOC(=O)C1=C(C)NC(C)=C(C(=O)OCC)C1C(=O)OCC(=O)NCc1ccc(F)cc1,7%,x,x,3.5µM*,x,-24%
O=C1c2ccccc2-c2nnc(-c3ccccc3)cc21,u,u,8%,19%,u,-18%
CCCN1CCN(C(=O)c2cc(COc3ccc4ncccc4c3)on2)CC1,-5%,x,-28%,10µM*,x,u
Cc1oc2ccc(O)c(CN3CCCCC3C)c2c1C(=O)Nc1ccccc1 (configuration not stated),x,-24%[46.1 µM],-6%,x,u,-23%
CCc1nc2c(oc3ccccc32)c(=O)[nH]1,12%,24%,-1%,8%,u,25%
COC(=O)/C=C1\OCc2cc(C)ccc21,u,x,x,x,x,23%
COc1ccc(C)cc1Nc1n[n+](-c2ccccc2)c(-c2c(OC)ccc3ccccc23)s1,-10%,x,-1%,32µM*,x,u
O=C(/C=C/c1ccc(Cl)cc1)NCc1ccco1,16%,6.5µM*,-12%,1%,u,24%
CNC(=O)OCc1nc(SSC(C)(C)C)n(C)c1COC(=O)NC,-2%,u,x,u,u,35µM*
COc1ccc2ccc3c(c2c1)N=C[C@]1(O3)N(C)c2ccccc2C1(C)C,-16%,-7%,28µM*,-4%,u,u
CC(CCC(C)C(C)(C)C)[C@@H]1CC[C@H]2C3C[C@H](OS(O)(=S)=S)[C@H]4C[C@H](OS(O)(=S)=S)[C@@H](OS(O)(=S)=S)C[C@]4(C)[C@H]3CC[C@]12C (some centres not stated) (tested in a mixture with another compound),u,x,x,2.5µM*,x,-28%
CCOc1ccc(N2CC(=O)N(c3ccc(OCC)cc3)CC2=O)cc1,-11%,4%,-14%,4%,0%,11%
COc1ccccc1-n1cc(C(=O)NCCN2Cc3ccccc3OC(c3ccsc3)C2)cn1 (configuration not stated),x,x,x,x,x,-9%
CCOC(=O)N[C@@]1(C(F)(F)F)C(=O)NC(C)=C1C#N,x,x,x,x,1%,x
Cc1c(O)ccc2cc(S(=O)(=O)c3ccccc3)c(=O)oc12,25%,2%,-28%,16%,4%[46.1 µM],-5%
C/C(=N\NC(=O)c1ccc(NS(=O)(=O)c2cccs2)cc1)c1cccs1,22%,18%,-10%,-21%,3%[46.1 µM],21%
CC(Oc1ccc2c(-c3ccccc3)cc(=O)oc2c1)C(=O)NCc1ccccn1 (configuration not stated),-5%,x,-19%,25µM*,x,-21%
O=C(NCC(c1ccco1)N1CCCCC1)c1ccc(COc2ccc(Cl)cc2)cc1 (configuration not stated),-15%,10µM*,x,u,u,-23%
SMILES,RE007 growth inh,LASV entry inh,Sm TGR inh,HCV inh,Marburg entry inh,FMDV antiviral
CCOCCCNC(=S)N1CCCN(c2nc3cc(C)ccc3cc2C#N)CC1,0%,-5%[46.1 µM],0%,4%,4%[46.1 µM],0%
CC1=NOC(=O)/C1=C\c1ccc(-c2cc(Cl)ccc2Cl)o1,0%,22%,-2%,u,9%,10µM*
Cc1cccn2cc(-c3ccc(NC(=O)Cc4ccccc4)cc3)nc12,7%,x,8%,0%,x,-30%
COc1ccc2nc(Nc3sc4c(c3C(N)=O)CCCC4)sc2c1,u,-3%,13µM*,0%,6%,-8%
COc1cc2c(cc1OC)C(C1C(=O)CC(C)(C)CC1=O)N(C(=O)CCl)CC2 (configuration not stated),-2%,u,u,4%,u,0%
[O-][n+]1onc2c1CCC(=N/O)/C2=N\Nc1ccccc1,x,x,18µM*,x,x,x
CC1CC(C)CN(C(=O)CCNS(=O)(=O)c2ccc3c(c2)CCC(=O)N3)C1 (configuration not stated),3%,0%,-1%,18%,11%,-1%
CC(C)c1ccc(OCC(=O)NC2CC(C)(C)NC(C)(C)C2)c(Br)c1,5%,x,0%,11µM*,x,5%
COc1ccc(C2C=C(C34CC5CC(CC(C5)C3)C4)NC(=S)N2)cc1 (configuration not stated),7%,u,-2%,-16%,15µM*,-17%
CCOc1ccc(N2C(=O)c3[nH]nc(-c4ccc(OC)cc4)c3C2c2cccs2)cc1 (configuration not stated),x,u,-2%,x,7.9µM*,40µM*
CCN(Cc1ccccc1)C(c1ccc(C)cc1)c1nnnn1C(C)(C)CC (configuration not stated),0%,u,14%,10µM*,u,u
CCOC(=O)C1(CCOc2ccccc2)CCN(Cc2ccc(NC(C)=O)cc2)CC1,-15%,7%,5%,-24%,-22%[46.1 µM],u
COc1ccc(NS(=O)(=O)c2ccc(I)cc2)cc1N1CCN(C)CC1,x,x,x,x,x,-24%
COc1ccc(CNC(=O)CCc2nc3cccnc3n2Cc2ccccc2)cc1,x,17%[46.1 µM],-3%,x,9%[46.1 µM],-4%
COC(=O)c1cc(S(=O)(=O)N2CCC(c3cc(OC)ccc3OC)C2)c[nH]1 (configuration not stated),7%,x,0%,6.3µM*,x,-30%
Cc1ccc(NC(=O)c2sc3ccccc3c2Cl)nc1,6%,5.8µM*,-1%,-14%,u,x
